# Measurements published in PubChem BioAssay AID624311 (Broad Institute, 2012).
# Calls of active or inactive are those of the source.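 Rule for the calls: active = fluorescence dropping 30% or more below neutral controls, activity change at or below -30%; inactive = the rest.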
# Target: Protein disulfide-isomerase (Homo sapiens) (UniProt P07237)
# Assay: PDI inhibitors, fluorescent insulin aggregation, confirmation, orthogonal assay for PDI inhibitor project, biochemical, fluorescence, dry powder samples (AID 624311)
# Conditions: Recombinant PDI insulin reduction, ProteoStat aggregation fluorescence; series mostly up to 18 µM
# Chain of Protein disulfide-isomerase (Homo sapiens) (P07237 whole entry, looked up): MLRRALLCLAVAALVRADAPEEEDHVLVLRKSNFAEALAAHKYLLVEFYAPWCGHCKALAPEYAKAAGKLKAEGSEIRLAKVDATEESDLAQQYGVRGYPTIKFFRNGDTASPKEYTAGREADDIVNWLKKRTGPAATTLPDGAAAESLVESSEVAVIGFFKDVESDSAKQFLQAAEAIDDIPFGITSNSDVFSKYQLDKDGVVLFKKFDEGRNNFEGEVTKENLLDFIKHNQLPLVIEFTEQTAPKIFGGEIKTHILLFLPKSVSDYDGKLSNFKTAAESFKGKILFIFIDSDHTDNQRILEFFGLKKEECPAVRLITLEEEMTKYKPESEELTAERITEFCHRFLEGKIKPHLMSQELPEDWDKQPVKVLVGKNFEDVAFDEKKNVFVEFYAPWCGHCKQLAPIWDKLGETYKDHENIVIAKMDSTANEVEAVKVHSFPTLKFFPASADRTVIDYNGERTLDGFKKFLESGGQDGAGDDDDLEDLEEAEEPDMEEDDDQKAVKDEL
compound,measurement,value
C[C@H]1CN([C@@H](C)CO)C(=O)c2cccc(NS(C)(=O)=O)c2O[C@H]1CN(C)Cc1ccc(Oc2ccccc2)cc1,outcome,inactive
